Read-out in assay [1]: xenobiotic metabolism (CYP1A1), CYP1A1 (gene 1543)
The assay is described as follows: CLD_CYP1A1_6hr: CellzDirect (CLD) Gene Expression Assay for xenobiotic metabolism (CYP1A1) at 6 hours (AID 2283661).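 On AC50: potency for transcript induction above DMSO vehicle baseline.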 In short, it runs like this:
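Read-out 6 h post-dose: qNPA chemiluminescent quantitation of transcript induction against 0.2% DMSO. Cells were cultured primary human hepatocytes from two separate donor preparations; phase-contrast morphology annotated apparent cytotoxicity.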

Assay [2] relates to Thyroperoxidase (TPO), gene 54314. The assay is described as follows: CCTE_Simmons_AUR_rTPO: CCTE's Amplex UltraRed Assay for Thyroperoxidase (TPO) Inhibition, Simmons Lab (AID 2283662).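 On AC50: potency for loss of signal meaning inhibition of peroxidase activity.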 In short, it runs like this: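 Rat thyroid microsomes (5 ug protein) were incubated with test compound (8 concentrations, 5 nM–87.5 uM final, 0.5% DMSO), 25 uM Amplex UltraRed and 300 uM H2O2 in 200 mM phosphate buffer for 30 min at 37C in the dark; fluorescence read at 544/590 nm.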

Assay [3] can be described thus: Tanguay_ZF_120hpf_TR_legacy: (Legacy) Oregon State University Tanguay Lab 120 Hour Post-fertilization zebrafish Assay for Touch Response (AID 2283667). In short, it runs like this: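 Binary touch-response call at 120 hpf, analysed as gain of signal versus DMSO baseline. Wild-type 5D larvae, static exposure at 28C, 0.64% DMSO final; 5uM trimethyltin chloride as positive control.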

Read-out in assay [4]: organic anion transporter (SLCO1B1), SLCO1B1 (gene 10599)
Put plainly: CLD_SLCO1B1_6hr: CellzDirect (CLD) Gene Expression Assay for organic anion transporter (SLCO1B1) at 6 hours (AID 2283668).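 Further: active means mRNA induction above DMSO baseline.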 In short, it runs like this:
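SLCO1B1 mRNA induction measured 6 h after dosing by quantitative nuclease protection with chemiluminescent read-out, in human primary hepatocyte cultures given chemicals at several concentrations (vehicle 0.2% DMSO). Increase over DMSO baseline fitted; morphology-based cytotoxicity annotated yes/no.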

Assay [5] is described as follows: CLD_ACTIN_24hr: CellzDirect (CLD) Gene Expression Assay for Baseline Control (Actin) at 24 hours (AID 2283670). In short, it runs like this:
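This 24 h qNPA (S1 nuclease protection, chemiluminescence) actin transcript readout in cultured human liver primary cells serves as baseline control. Signal is fitted upward relative to 0.2% DMSO; chemicals tested at multiple concentrations across two donor preparations.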

Assay [6] is described as follows: CCTE_Padilla_ZF_144hpf_TERATOSCORE: (Legacy) CCTE's 144 Hour Post-fertilization zebrafish Assay Teratoscore, Padilla Lab (AID 2283679; active means hit-call score of the fitted dose curve at least 0.9, where 1 is the maximum; inactive means score below 0.9;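 on AC50: zebrafish embryos with chorions exposed by immersion from 6-8 hpf to 5 dpf with daily renewal; teratogenicity score from eye scoring of death hatching and malformations at 144 hpf; higher score means more developmental defects relative to DMSO baseline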). In short, it runs like this:
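Larvae scored by eye at 144 hpf for death, hatching and malformations after a day in clean Hanks'. Before that, daily-renewed exposure at 80 uM (0.4% DMSO, 26C) from roughly 6-8 hpf through 5 dpf, 4 embryos per chemical.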

Read-out in assay [7]: xenobiotic metabolism (CYP1A2), CYP1A2 (gene 1544)
Put plainly: CLD_CYP1A2_24hr: CellzDirect (CLD) Gene Expression Assay for xenobiotic metabolism (CYP1A2) at 24 hours (AID 2283683). In short, it runs like this:
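CYP1A2 mRNA induction measured by quantitative nuclease protection (chemiluminescent) in human primary hepatocytes 24 h after multi-concentration chemical dosing with daily fresh solutions. DMSO (0.2%) baseline; positive-direction fitting; morphology-based cytotoxicity noted.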

Read-out in assay [8]: ABC Transporter (ABCB1), ABCB1 (gene 5243)
The assay is described as follows: CLD_ABCB1_24hr: CellzDirect (CLD) Gene Expression Assay for ABC Transporter (ABCB1) at 24 hours (AID 2283684). In short, it runs like this: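 ABCB1 mRNA induction versus 0.2% DMSO vehicle was read by qNPA chemiluminescence at 24 h. Cultured human hepatocytes from two donor preparations received daily fresh dosing, and phase-contrast cytotoxicity calls were annotated alongside the data.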

Read-out in assay [9]: Cytochrome P450 2B6 (Homo sapiens) (UniProt P20813)
Put plainly: CLD_CYP2B6_24hr: CellzDirect (CLD) Gene Expression Assay for xenobiotic metabolism (CYP2B6) at 24 hours (AID 2283686). In short, it runs like this:
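qNPA chemiluminescent measurement of mRNA at 24 hours in human primary hepatocyte cultures from two donor preparations, with daily fresh dosing and 0.2% DMSO vehicle as baseline. Morphology-based cytotoxicity flagged yes/no.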

Read-out in assay [10]: alkyl and aryl transferase (GSTA2), GSTA2 (gene 2939)
Put plainly: CLD_GSTA2_6hr: CellzDirect (CLD) Gene Expression Assay for alkyl and aryl transferase (GSTA2) at 6 hours (AID 2283666). In short, it runs like this:
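GSTA2 transcript induction at 6 h, quantified by nuclease protection (qNPA) with chemiluminescent detection, in human liver primary hepatocytes exposed to several compound concentrations with 0.2% DMSO as baseline; phase-contrast morphology annotated apparent cytotoxicity.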

Read-out in assay [11]: ABC Transporter (ABCB11), ABCB11 (gene 8647)
The assay is described as follows: CLD_ABCB11_6hr: CellzDirect (CLD) Gene Expression Assay for ABC Transporter (ABCB11) at 6 hours (AID 2283675).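 Further: hits raise ABCB11 mRNA level so AC50 marks induction.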 In short, it runs like this:
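Read-out was ABCB11 mRNA gain of signal by quantitative nuclease protection assay, relative to 0.2% DMSO vehicle, 6 h post-dose. Cells were primary human hepatocytes from two donors, treated across multiple concentrations; phase-contrast cytotoxicity noted yes/no.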

Read-out in assay [12]: Cytochrome P450 2B6 (Homo sapiens) (UniProt P20813)
The assay is described as follows: CLD_CYP2B6_6hr: CellzDirect (CLD) Gene Expression Assay for xenobiotic metabolism (CYP2B6) at 6 hours (AID 2283677).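 Further: actives raise CYP2B6 transcript above DMSO baseline so AC50 marks an inducer.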 In short, it runs like this:
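CYP2B6 transcript levels, read by chemiluminescent qNPA, were fitted for increase versus DMSO baseline; cultured human liver hepatocytes from two donor preparations were harvested 6 h after exposure to test chemicals at multiple concentrations.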

Read-out in assay [13]: Cytochrome P450 2C19 (Homo sapiens) (UniProt P33261)
The assay is described as follows: CLD_CYP2C19_6hr: CellzDirect (CLD) Gene Expression Assay for xenobiotic metabolism (CYP2C19) at 6 hours (AID 2283678). In short, it runs like this:
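CYP2C19 transcript induction was quantified by quantitative nuclease protection assay with chemiluminescent read-out, 6 h after dosing. Cells were primary human hepatocytes from two donor preparations, given fresh dosing solutions daily in 0.2% DMSO vehicle. Activity was relative to DMSO.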

Read-out in assay [14]: Cytochrome P450 2C9 (Homo sapiens) (UniProt P11712)
The assay is described as follows: CLD_CYP2C9_24hr: CellzDirect (CLD) Gene Expression Assay for xenobiotic metabolism (CYP2C9) at 24 hours (AID 2283688). In short, it runs like this:
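Induction of CYP2C9 mRNA was quantified by quantitative nuclease protection assay (chemiluminescence), gain of signal versus 0.2% DMSO vehicle, 24 h after dosing. Human primary hepatocytes (two donors) received fresh chemical daily at multiple concentrations; morphology-based cytotoxicity flagged yes/no.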

The nature of assay [15]: CCTE_Simmons_CellTiterGLO_HEK293T: Viability Assessment in CCTE's Assays for Thyroperoxidase (TPO) Inhibition, Simmons Lab (AID 2283665). In short, it runs like this: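 Luminescent ATP readout (CellTiter-Glo, 20 min at room temperature) after 24 hr exposure of HEK293T cells to 5 nM–87.5 uM final compound; signal loss relative to DMSO vehicle indicated cytotoxicity; dichlone titrated as positive control.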
(ATP-based viability assays read luminescence as a measure of living cells.)

Read-out in assay [16]: Cytochrome P450 3A4 (Homo sapiens) (UniProt P08684)
Put plainly: CLD_CYP3A4_6hr: CellzDirect (CLD) Gene Expression Assay for xenobiotic metabolism (CYP3A4) at 6 hours (AID 2283680). In short, it runs like this:
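CYP3A4 mRNA induction, 6 h after dosing of cultured primary human hepatocytes from two donors, read by quantitative nuclease protection (qNPA, chemiluminescence). Vehicle 0.2% DMSO as baseline; morphology-based cytotoxicity annotated yes/no.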

Read-out in assay [17]: Cytochrome P450 2C19 (Homo sapiens) (UniProt P33261)
Put plainly: CLD_CYP2C19_24hr: CellzDirect (CLD) Gene Expression Assay for xenobiotic metabolism (CYP2C19) at 24 hours (AID 2283687).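 Further: activity means mRNA induction above DMSO vehicle baseline.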 In short, it runs like this: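 CYP2C19 mRNA was quantified by qNPA chemiluminescence after 24 h of daily dosing of cultured human primary hepatocytes from two donors; vehicle was 0.2% DMSO, and increases over DMSO baseline were fitted.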

Read-out in assay [18]: xenobiotic metabolism (CYP1A1), CYP1A1 (gene 1543)
Put plainly: CLD_CYP1A1_24hr: CellzDirect (CLD) Gene Expression Assay for xenobiotic metabolism (CYP1A1) at 24 hours (AID 2283673).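 Further: CYP1A1 mRNA level by quantitative nuclease protection with chemiluminescence.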 In short, it runs like this: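 Transcript levels were read at 24 h by qNPA chemiluminescence in human liver primary cells. Cells got daily fresh dosing at multiple concentrations (vehicle 0.2% DMSO). Induction fitted upward against DMSO; phase-contrast cytotoxicity annotated.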

Each structure is given as a SMILES string. Where “and” joins values, the source holds several entries; their conditions need not be identical. Identical values can stand only once. Results filed as inconclusive are left out. The source holds several records for some structures; these can differ, active in one and inactive in another. Calls of active or inactive are those of the source. How the source made its calls, unless noted: active means hit-call score of the fitted dose curve at least 0.9, where 1 is the maximum; inconclusive means response in the unintended direction; inactive means score below 0.9.

Among the data in PubChem BioAssay (EPA / NIEHS) are outcome and AC50 values, retold here.

One may read the AC50 as the concentration giving half of the maximal activity seen.

Chain of Cytochrome P450 2C19 (Homo sapiens) (P33261 whole entry, looked up): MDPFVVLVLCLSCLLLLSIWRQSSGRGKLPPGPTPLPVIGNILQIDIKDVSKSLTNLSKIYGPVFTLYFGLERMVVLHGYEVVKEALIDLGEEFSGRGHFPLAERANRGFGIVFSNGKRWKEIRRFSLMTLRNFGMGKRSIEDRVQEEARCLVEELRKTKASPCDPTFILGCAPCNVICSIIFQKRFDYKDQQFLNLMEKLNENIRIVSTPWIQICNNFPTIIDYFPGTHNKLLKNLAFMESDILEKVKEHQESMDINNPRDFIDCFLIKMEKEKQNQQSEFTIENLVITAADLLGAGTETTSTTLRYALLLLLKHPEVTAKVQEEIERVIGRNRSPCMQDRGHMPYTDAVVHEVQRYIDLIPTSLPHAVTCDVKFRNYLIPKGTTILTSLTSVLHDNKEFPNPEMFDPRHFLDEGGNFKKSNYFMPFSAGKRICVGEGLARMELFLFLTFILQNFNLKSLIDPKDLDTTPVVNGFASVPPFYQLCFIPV
Chain of Cytochrome P450 3A4 (Homo sapiens) (P08684 whole entry, looked up): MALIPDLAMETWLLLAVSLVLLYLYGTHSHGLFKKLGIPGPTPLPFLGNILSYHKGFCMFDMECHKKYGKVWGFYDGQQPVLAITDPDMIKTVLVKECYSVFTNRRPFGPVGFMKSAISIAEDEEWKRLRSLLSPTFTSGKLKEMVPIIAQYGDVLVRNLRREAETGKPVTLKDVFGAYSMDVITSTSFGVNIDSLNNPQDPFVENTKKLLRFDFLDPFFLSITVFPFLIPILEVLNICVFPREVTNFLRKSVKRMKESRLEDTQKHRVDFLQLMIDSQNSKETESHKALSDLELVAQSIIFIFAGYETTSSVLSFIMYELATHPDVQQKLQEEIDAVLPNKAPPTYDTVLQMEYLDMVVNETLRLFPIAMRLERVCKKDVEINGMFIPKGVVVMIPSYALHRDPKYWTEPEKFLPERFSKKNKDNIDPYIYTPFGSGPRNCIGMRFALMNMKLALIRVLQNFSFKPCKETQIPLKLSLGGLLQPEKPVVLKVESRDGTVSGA

Regarding `CC(C)N(C(=O)COc1nnc(C(F)(F)F)s1)c1ccc(F)cc1`, the compound was called inactive in assay [1], in assay [2], in [3], in [4], in assay [5] and in [7]. For the same compound, in assay [8], the compound was classed as inactive. Also, the AC50 in [6] was 39.2 µM (active); in assay [9], 7.16 µM (active).

As to `O=C(NC(=O)c1c(F)cccc1F)Nc1ccc(OC(F)(F)C(F)OC(F)(F)F)c(Cl)c1` (configuration not stated), the compound was classed as inactive in assay [1], in assay [10], in assay [3], in assay [5], in assay [11] and in assay [12]. Besides, the compound was called inactive in assay [13], in assay [6], in assay [8], in [9] and in assay [14].

Take `O=C(Nc1ccccc1)Nc1cnns1`: the figures for the AC50 in assay [1], in assay [2] and in assay [7] were 1.87 µM (active), 43.8 µM (active) and 6.13 µM (active), respectively. Further, the compound was called inactive in assay [15], in [10], in [3], in assay [4], in assay [11] and in assay [6]. For the same compound, the compound was classed as inactive in [16].

In the case of `O=[N+]([O-])/N=C1\NCCN1Cc1ccc(Cl)nc1`, the compound was classed as inactive in assay [1], in assay [10], in assay [3], in assay [4], in assay [5] and in [11]. The compound was called inactive in assay [13], in assay [6], in [8], in [9] and in assay [17].

Turning to `CC(C)OC(=O)Nc1cccc(Cl)c1`, the AC50 in assay [1] is 3.3 µM (active); in assay [6], 72.3 µM (active); in assay [16], 12.2 µM (active); in assay [7] it was 2.34 µM (active); in assay [9], 7.72 µM (active). The compound was classed as inactive in assay [10], in assay [3], in [4], in [8], in assay [17] and in [14].

For the compound `CC(C)(C)C(O)C(Oc1ccc(Cl)cc1)n1cncn1` (configuration not stated), the AC50 in [1] is 1.55 µM (active); in [3], 41.5 µM (active) and 65.4 µM (active); in assay [18], 2.22 µM (active); in assay [6], 52.6 µM (active) and 46.6 µM (active) and 57.3 µM (active); in [7], 2.95 µM (active); in [9], 2.51 µM (active). For the same compound, the result in assay [10], in assay [3], in assay [11], in [8], in [17] and in assay [14] was inactive.

Turning to `COP(=S)(OC)Oc1ccc([N+](=O)[O-])cc1`, the AC50 in assay [1] is 2.88 µM (active); in assay [2], 4.82 µM (active); in [6], 16.1 µM (active); in assay [7], 2.07 µM (active); in [9], 5.28 µM (active). For the same compound, the compound was classed as inactive in assay [15], in [3], in assay [4], in assay [16], in assay [8] and in [14].

Take `CCOCN(C(=O)CCl)c1c(C)cccc1CC`: the compound was called inactive in assay [1], in [10], in [3], in [4], in assay [11] and in assay [13]. For the same compound, the compound was classed as inactive in assay [8] and in assay [14]. Moreover, the AC50 in assay [6] was 15.5 µM (active); in [16], 0.328 µM (active); in assay [7], 0.333 µM (active); in assay [9], 2.05 µM (active).
